Screens (PubChem BioAssay)
This is one part of a sample in which hits are shown more often than they occur.
HT1080 IDH1KD tx: kills HT-1080 cells with IDH1 knockdown; HT-1080 IDH1 knockdown viability, ATP luminescence, 48 h; Potency, µM (doses to about 46.1 µM), inactives show at the highest dose activity, negative = toxicity, hits mostly cytotoxic; 360,000 tested, 2% active; AID 686971;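 further: potency means the concentration at half of the fitted maximal effect; 0% = DMSO wells and -100% = cell-free medium wells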
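HT-1080-IDH1KD cells (IDH1 knocked down), 750/well in RPMI with 5% FBS, treated with compound 48 h at 37 degrees C. Viability by CellTiter-Glo luminescence, normalised to DMSO and no-cell wells; concentration-response curves classed.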
DT40 TDP1 no CPT: qHTS for Inhibitors of human tyrosyl-DNA phosphodiesterase 1 (TDP1): qHTS in cells in absence of CPT; DT40 Tdp1-/- hTDP1 cells, no CPT, ATP luminescence, 48 h; Potency, µM (doses to about 46.2 µM), without a hit: at the top dose activity change, negative = growth inhibition, hits mostly inhibitors; 420,000 tested, 15% active; AID 686978, 2013; further: potency means the concentration at half of the fitted maximal effect; nearly all actives have a fitted effect of over 55% in size
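Growth kinetics read by CellTiter-Glo luminescence after ≥48 hr at 37 °C. Cells: DT40 Tdp1-/- stably carrying human TDP1, 400 per well, compound exposure in the absence of CPT (DMSO vehicle).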
12-LOX inh: inhibitors of human 12S-lipoxygenase ALOX12; P18054; purified 12hLO, xylenol orange hydroperoxide absorbance; Potency, µM (doses to about 108 µM), for inactives: at the highest dose activity change, negative = inhibition, usual class: inhibitors; 580,000 tested, 1.1% active; further: potency means the concentration at half of the fitted maximal effect
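Hydroperoxide product was detected by ferrous iron/xylenol orange as the 573 to 405 nm absorbance ratio. Arachidonic acid at 40 uM (final) was turned over for 30 min at room temperature by 150 nM human 12hLO, pH 7.0 Hepes buffer, after 15 min compound preincubation.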
IL1B secr inh: inflammasome signaling inhibition, IL-1 beta readout. THP-1 LPS/ATP IL-1B secretion, AlphaLISA, 16 h; active compounds read low. activity change, % at 57.5 µM. 360,000 tested, 4.7% active; in the data active means activity change below about -50%; inconclusive means mostly about -30% to -49%
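THP-1 cells pretreated 1 hr with compounds (up to 57.5 uM final), then stimulated with LPS (250 ng/mL final) plus ATP (1.25 mM final); secreted IL-1B measured by AlphaLISA after 16 hr, decreased signal indicating inhibition.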
HT1080NT lethal: kills 2HG-producing HT-1080-NT fibrosarcoma cells. HT-1080-NT fibrosarcoma viability, CellTiter-Glo ATP luminescence, 48 h. Potency, µM (highest dose often 46.1 µM), for the others: top-dose activity, negative = less viability, hits mostly cytotoxic. 360,000 tested, 1.6% active. AID 686970;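 further: NT is the 2HG producing partner of a matched IDH1 knockdown line; potency means the concentration at half of the fitted maximal effect; 0% = DMSO-treated cells and -100% = media-only wells without cells; nearly all actives have a fitted effect of over 55% in size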
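Viability of the 2HG-overproducing fibrosarcoma line after 48 hours of compound exposure at 37 degrees C was determined by luminescence with CellTiter-Glo, and concentration-effect curves were then fitted and categorized.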
TDP1 cell CPT: growth inhibition of DT40 Tdp1-/-;hTDP1 cells with camptothecin (screen for TDP1 inhibitors). Potency, µM (titrated, usually from 46.2 µM), for the others: top-dose activity change, negative = growth inhibition, most hits filed as inhibitors. chicken DT40 Tdp1-/-;hTDP1 cells + 20 nM CPT, ATP luminescence, 48 h. AID 686979. 420,000 tested, 12% active; further: potency means the concentration at half of the fitted maximal effect; nearly all actives have a fitted effect of over 55% in size
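Chicken DT40 Tdp1-/- cells complemented with human TDP1, 400 cells/well, exposed to compounds plus 20 nM camptothecin for at least 48 h at 37 C; viability read as ATP content by CellTiter-Glo luminescence.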
Numbers without * were called inactive; ? = inconclusive; / = not tested or not shown; [ ] = dose if it differs, or a comment. Unless noted, the call rests on the fitted dose curve; in most records, active means well fitted curve in the direction sought with a large enough effect; inconclusive means small, poorly fitted or top-dose-only effect, or another doubt; inactive means no such curve, though single readings can be large; an effect the other way counts as inactive or inconclusive. Unless noted, on the % scale 0 is the no-effect control and ±100 the full control effect.

SMILES	HT1080 IDH1KD tx	DT40 TDP1 no CPT	12-LOX inh	IL1B secr inh	HT1080NT lethal	TDP1 cell CPT
CC(C)c1cc(-c2nc(-c3ccc(Br)cc3)no2)n[nH]1	/	?	-9%	/	/	?
COC(=O)c1cc(OCc2cccc(Br)c2)cc(C(=O)OC)c1	/	/	-17%	/	/	/
Cc1ccc(-n2nc3c(N4CCCC(C(=O)NCc5ccc(Cl)cc5)C4)nnc(C)c3c2C)cc1 (configuration not stated)	/	18µM*	4%	/	/	9.2µM*
COc1cc(C(=O)Nc2cccc(-c3nc4ccccc4o3)c2)cc(OC)c1OC	/	/	2%	/	/	/
C=CCC[C@H](Cc1ccc(F)cc1)C(=O)OC[C@@H](C)NC(=O)[C@H](CC=C)CC(=O)N(CCO)Cc1ccccc1	-2%	18µM*	-33%	0	0%	15µM*
CCOc1ccc(CNC(=O)c2ncoc2-c2ccc(C)s2)cc1OC	/	/	-26%	/	/	/
CN(C)c1ccc(/C=C/c2nc3ccccc3s2)c(Cl)c1	/	14µM*	/	/	/	?
CCOCc1nnc(NC(=O)C2CC(=O)N(CCc3c[nH]c4ccc(Cl)cc34)C2)s1 (configuration not stated)	/	/	3%	/	/	/
Oc1c(N=NC(=S)Nc2ccccc2F)c2ccccc2n1Cc1ccc(Cl)cc1	2%	5.8µM*	-23%	-11	-15%	4.6µM*
CCCCOC(=O)C1CN(c2ccccc2)N=C1C(=O)OCC (configuration not stated)	3%	21µM*	-11%	0	2%	23µM*
COc1ccc(/C=N/n2c(SC)nnc2-c2ccccc2)c(OC)c1OC	?	2.1µM*	1%	-9	-16%	3.3µM*
COc1ccc(Nc2nc(COC(=O)c3ccc4c(c3)C(=O)N(C)C4=O)cs2)cc1	/	/	6%	/	/	/
O=C(NC1CCC(C(F)(F)F)CC1)C1CCCCC1 (configuration not stated)	/	/	5%	/	/	/
CCCSc1ccc2nc(-c3ccccc3)cn2c1	12µM*	16µM*	?	-4	12µM*	18µM*
CC(=O)Nc1ccc(S(=O)(=O)Nc2cc3c(cc2SC2CCCCC2)n(C)c(=O)n3C)cc1	/	/	-7%	/	/	/
Cc1ccc2c(CNC3CCCCC3)c(C(=O)O)n(Cc3ccc(F)cc3)c2c1	/	?	0%	/	/	-20%
Cn1cc(CN2C[C@@H](F)[C@@H](OCc3nc4ccccc4o3)C2)c2ccccc21	/	/	2%[176 µM]	/	/	/
Cc1cccc(CNC(=O)c2ccc3c(c2)c(C)c(C)n3Cc2ccccc2)c1	/	?	-27%	/	/	21µM*
CCC1=C(C(=O)OC)C(c2ccc(C)cc2C)N2C(CC(=O)NCC3CCCO3)=CSC2=N1 (configuration not stated)	/	/	-9%	/	/	/
CCN(CC)c1ccc(C2C(C(=O)OC(C)C)C(=O)CC(C)(O)C2C(=O)OC(C)C)cc1 (configuration not stated)	-2%	13µM*	-3%	-10	-3%	15µM*
COCCCNC(=O)CC1CC2CCC1C2 (configuration not stated)	/	/	4%	/	/	/
COc1ccc(-n2c(NN)nc3sc4c(c3c2=O)CCCC4)cc1	?	?	-2%	-15	?	-3%
Cc1ccc(OCCN(C)C(=O)NCc2ccccc2)cc1	/	/	17%	/	/	/
CCCOC(=O)c1cc(-c2ccccc2)nc2ccccc12	/	/	11%	/	/	/
CCN1CCN(c2ccc(N3CCN(S(=O)(=O)c4cccc(C)c4)CC3)nn2)CC1	/	/	-4%	/	/	/
CCOC(=O)c1cc2occc2n1CC(=O)Nc1ccc(OC)cc1OC	-6%	?	-27%	7	-4%	23µM*
CCn1c(=O)c2cc(C(=O)NCCOC)sc2c2ccccc21	6%	?	-14%	?	14%	?
